Not all results are given here.
aSyn UTR act = Activators via SNCA 5'UTR binding, MLPCN. alpha-synuclein 5'UTR reporter, activators screen. activity score, % (tested at 7.5 µM), hits read low. 7.1% of 300,000 active. AID 1814, 2009; in the data active = activity score below about -60%
Starred values were filed as active, the others as inactive.

SMILES	aSyn UTR act
Cc1ccc(SCC(=O)c2ccc[nH]2)cc1	-126*
O=C(Nc1cccc(Cl)c1)Nc1ccc2nccnc2c1	-163*
O=C(CSc1nnc(-c2ccccc2Cl)o1)Nc1ccc2c(c1)OCCO2	-137*
C/C(=N\NC(=O)c1cc(Cl)ccc1O)c1ccc(Br)s1	-76*
O=S1(=O)N=C(Nc2ccc(N3CCOCC3)c(Cl)c2)c2ccccc21	-193*
COC(=O)c1ccc2nc(NC(=O)CSCC(=O)OCC(=O)c3ccccc3)sc2c1	-73*
Cc1ccc(-n2c(C)cc(C(=O)COc3cccnc3[N+](=O)[O-])c2C)cc1	64
COC(=O)c1c(N)sc(C(=O)NCCc2ccccc2)c1C	105
Cc1cccc(/N=C/c2c(O)[nH]c3ccccc23)n1	-211*
COc1ccccc1C(=O)Nc1ccc2c(c1)CN(C(=O)CSC)CC2	-109*
O=C(NC(=S)Nc1cccc([N+](=O)[O-])c1)c1ccco1	-113*
COC(=O)c1sc(NC(=O)/C=C/c2ccccc2Cl)nc1C	-87*
O=C(Nc1cccc(O)c1)c1ccc(NC(=O)c2cccs2)cc1	-68*
O=C(Nc1ccc(Nc2ccccc2)cc1)c1ccco1	-150*
COc1cc(SC)ccc1C(=O)Nc1ccc(C)cc1	-142*
O=C(Nc1cccc(-c2nnc(-c3ccccc3)o2)c1)C1CCCCC1	-105*
O=C(CSCc1cccc(F)c1)N1CCN(c2ccccc2)CC1	-199*
O=C(Nc1ccncc1)c1ccc(-c2ccccc2)cc1	-127*
CC(C)(C)CC(=O)Nc1nnc(CCc2ccccc2)s1	-113*
Cc1ccc(NC(=O)c2cc3c(s2)CCCC3)cc1	-193*
COc1ccc2cc3cc(C(=O)NCCN4CCc5ccccc5C4)sc3nc2c1	-209*
O=C(Nc1ccc(-c2nc3ncccc3o2)cc1)c1ccc(Br)o1	-103*
CCN1CCN(C(=O)c2ccc3c(=O)n(CCc4ccccc4)c(=O)[nH]c3c2)CC1	-72*
Cn1c(=O)c(/C=C/c2ccccc2)nc2ccccc21	-291*
CCCCOc1ccc(NC(=O)C(=O)NCCCn2ccnc2)cc1	66
SMILES	aSyn UTR act
O=C(Nc1ccc2oc(-c3ccc4ccccc4c3)nc2c1)c1ccc2c(c1)OCCO2	-113*
CC(C)N1C(=O)S/C(=C\c2ccc(-c3ccc(Cl)c(C(=O)O)c3)o2)C1=O	-128*
CC(=O)c1ccc2c(c1)C1C=CCC1C(c1ccncc1)N2 (stereo not drawn)	-77*
Cc1ccc(S(=O)(=O)NCc2ccccc2)cc1C(=O)NC1CCC(C)CC1 (stereo not drawn)	-64*
O=C(COc1ccc2ccccc2c1Br)Nc1ncn[nH]1	-68*
CNc1nc(-c2ccc(Cl)cc2)cs1	-204*
Cc1ccc(-c2nc(-c3cccnc3)no2)cc1	-78*
CCOC(=O)c1oc2cccc(O)c2c1C	-81*
CCCCCCCC(=O)Oc1ccc(C(=O)Nc2cc(C)on2)cc1	-93*
COc1ccc(Nc2nc(-c3cccs3)cs2)c(OC)c1	-196*
COc1cccc(CCNC(=O)c2ccc(C#N)cc2)c1	-63*
CCn1ncc(C(=O)Nc2cccc(Cl)c2)c1C	-207*
CCOC(=O)c1cc([N+](=O)[O-])sc1NC(=O)c1ccc(S(=O)(=O)N2CC3(C)CC2CC(C)(C)C3)cc1 (stereo not drawn)	55
Cc1ccc(C(=O)/C=C/Nc2cccc([N+](=O)[O-])c2)o1	-167*
O=C(Nc1ccc2oc(-c3ccccc3)nc2c1)c1ccc2c(c1)OCCO2	-66*
CC1CCN(CCCNC(=O)c2ccc3c(=O)n(CCc4ccccc4)c(=O)[nH]c3c2)CC1	-74*
O=[N+]([O-])c1cccn2cc(-c3ccc(Br)cc3)nc12	-315*
O=C(CSc1ncn[nH]1)Nc1ccc2c(c1)OCCO2	-62*
CC(NC(=O)NC(=O)c1ccc(Cl)cc1Cl)C1CC1 (stereo not drawn)	-70*
CN(C)S(=O)(=O)c1ccc(C(=O)NCCOc2ccccc2)cc1	-106*
Cc1nc(NC(=O)c2ccc(Br)s2)sc1C(=O)N(C)C	-122*
CCOC(=O)c1cc2c(=O)c3ccccc3oc2nc1C	-153*
COc1ccc(-c2cn3ccccc3n2)cc1OC	-171*
CCC(=O)Nc1cccc(NC(=O)c2cc3ccccc3o2)c1	-168*
COc1ccc(C2=NOC(C(=O)NCC(C)C)C2)cc1 (stereo not drawn)	-107*
SMILES	aSyn UTR act
Cc1cc(C)c(C#N)c(SCC(=O)Nc2ccc3c(c2)OCO3)n1	-145*
c1cncc(-c2nc(-c3ccc4c(c3)OCO4)cs2)c1	-117*
Cc1nc(NC(=S)NC(=O)c2ccccc2)sc1C	-161*
Cn1cccc1C(=O)OCc1csc(-c2ccccc2)n1	-112*
O=C(NCc1ccccc1)c1noc2c1CCCCC2	-133*
COc1ccc(C(=O)Nn2c(SCC(=O)NCC3CCCO3)nc3ccccc3c2=O)cc1 (stereo not drawn)	87
O=C(Nc1ccc(S(=O)(=O)N2CCOCC2)cc1)c1cc([N+](=O)[O-])ccc1Cl	-67*
CCOc1ccc(/C=N/NC(=O)c2cc3c(OC)cc(OC)c(OC)c3[nH]2)cc1	-78*
O=C(OCC(=O)N1CCOCC1)c1cccc(F)c1	-87*
CC(C)=C(NC(=O)c1ccccc1)C(=O)N/N=C/c1ccc(O)cc1	-128*
CCc1ccc(S(=O)(=O)Nc2cc3c(cc2C)n(C)c(=O)n3C)cc1	-92*
CCNc1nc(C)c2cc(Br)c(=O)n(CC)c2n1	76
CC(C)(C)n1cnc2cc(NC(=O)c3ccc(Cl)cc3)ccc21	-138*
O=C(c1cc(-c2cccs2)on1)N1CCCc2ccccc21	-79*
c1ccc(-c2ccc3c(n2)CCCO3)cc1	-113*
COc1ccc(C2CC(c3ccccc3OC(C)=O)=NN2C(C)=O)cc1 (stereo not drawn)	-79*
CC(C)(C)c1ccc(OCC(=O)Nc2ccc(-c3nc4cccnc4o3)cc2)cc1	-135*
O=C(CSc1ccccc1)Nc1ccc(N2CCOCC2)c(F)c1	-99*
O=C(Nc1ccccc1F)Nc1ccc([N+](=O)[O-])cc1Cl	-125*
CCOc1ccc(-c2cc(C(=O)N3CCN(C)CC3)c3ccccc3n2)cc1	-136*
Cc1ccc(-c2csc(NC(=O)c3ccco3)n2)cc1C	-209*
Cc1cccc(/C(N)=N/OC(=O)C23CC4CC(CC(C4)C2)C3)c1	-114*
C=CCSc1nnc(NC(=O)c2ccc(Cl)nc2)s1	-77*
O=C(Nc1cccnc1)c1noc2c1CCCC2	-115*
CCOC(=O)c1oc2cccc(OC(C)=O)c2c1C	-85*
SMILES	aSyn UTR act
COc1ccc(NC(=O)c2sccc2C)c([N+](=O)[O-])c1	-184*
FC(F)Oc1ccccc1/C=N/n1cnc2ccccc21	-191*
COc1cccc(C(=O)Nc2ccc(C)cc2)c1	-127*
COc1ccc2cc(C(N)=O)c(=Nc3ccc(C)cc3)oc2c1	-62*
Clc1ccc(N2CCN(/N=C/c3cccnc3)CC2)cc1	-67*
O=C(NCc1cccs1)C(=O)c1c[nH]c2ccccc12	-123*
Cc1cccc2c1ncc1c(=O)n(-c3ccccc3)[nH]c12	-146*
CC(C)CNC(=O)c1cc(-c2ccco2)on1	-137*
Cc1cccc(C)c1NC(=O)c1c[nH]c2ccccc12	-120*
O=C1OC(c2ccccc2)=N/C1=C\N1CCCCC1	-152*
Cc1cc(Br)ccc1OCC(=O)NC1CCCC1	-66*
O=C(Nc1nc2c(F)cc(F)cc2s1)c1ccccn1	73
Cc1ccnc(Nc2nc(-c3ccc(O)cc3)cs2)c1	-232*
CSc1n[nH]c(-c2ccc(C(F)(F)F)cc2)n1	-68*
CCc1c(C)nc2cc(-c3cccc(Br)c3)[nH]n2c1=O	-199*
CC(C)OC(=O)c1ccc(NC(=O)CSc2nc3ncccc3[nH]2)cc1	-62*
CC1(C)CC(=O)C/C(=N/Nc2nc3ccccc3s2)C1	-67*
Cc1ccc(OCC(=O)c2cc(C)n(CC(F)(F)F)c2C)c([N+](=O)[O-])n1	-72*
CCn1nnnc1SCC(=O)c1ccc2c(c1)OCCO2	-137*
Cc1ccc(N=C2NC(=O)/C(=C\c3ccco3)S2)cc1	-74*
COC(=O)c1ccc(N2CCN(c3ccccc3)CC2)nc1	-231*
